Shown are actives, neighbours in structure and some others; about 10% of the full set was active somewhere.
GPT2 inh = GPT2 alanine aminotransferase inhibition. Potency, µM (doses to about 57.7 µM), usual class: inhibitors. hit rate 0.25% among 100,000. Recombinant GPT2, coupled pyruvate oxidase/HRP Amplex Red fluorescence. Q8TD30; further: nearly all actives have a fitted effect of over 60% in size
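Recombinant GPT2 (10ng/uL) with 250uM a-KG and 2mM L-alanine, 30 min at room temperature, in HEPES pH 7.5 buffer. Pyruvate detected by pyruvate oxidase/HRP/Amplex Red fluorescence after 30 min in the dark; AOA (50uM) as positive control.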
Luciferase inh = blocks purified firefly luciferase enzyme activity; P08659; purified P. pyralis luciferase, luminescence, biochemical; Potency, µM (series often up to 115 µM), usual class: inhibitors; hit rate 2.5% among 76,000; AID 1347043; further: nearly all actives have a fitted effect of over 65% in size
Target sequence (P08659 whole entry, looked up): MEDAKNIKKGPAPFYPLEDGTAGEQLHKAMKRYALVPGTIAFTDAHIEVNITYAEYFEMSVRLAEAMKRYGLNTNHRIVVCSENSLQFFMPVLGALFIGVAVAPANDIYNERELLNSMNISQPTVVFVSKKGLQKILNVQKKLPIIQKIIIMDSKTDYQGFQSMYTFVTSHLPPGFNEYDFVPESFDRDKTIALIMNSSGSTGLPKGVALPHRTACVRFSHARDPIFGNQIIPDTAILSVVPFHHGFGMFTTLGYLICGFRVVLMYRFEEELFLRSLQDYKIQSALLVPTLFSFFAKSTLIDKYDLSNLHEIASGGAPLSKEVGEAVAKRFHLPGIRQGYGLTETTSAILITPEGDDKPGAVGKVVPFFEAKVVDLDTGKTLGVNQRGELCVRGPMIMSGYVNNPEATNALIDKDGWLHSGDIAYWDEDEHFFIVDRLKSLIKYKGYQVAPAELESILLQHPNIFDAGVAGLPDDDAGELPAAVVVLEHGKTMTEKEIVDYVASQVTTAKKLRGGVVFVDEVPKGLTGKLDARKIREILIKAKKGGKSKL
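Cell-free enzyme assay, 10nM P. pyralis luciferase, luciferin and ATP each at 10uM. Inhibition profiled over a 6-point titration, read as luminescence.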
HEK cytotox = cytotoxic compounds in HEK 293 cells. HEK 293 viability, ATP luminescence (CellTiter-Glo), 48-72 h. Potency, µM (doses to about 115 µM), hits mostly inhibitors. hit rate 6.6% among 94,000. AID 1345083; further: nearly all actives have a fitted effect of over 60% in size
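Cells seeded first (HEK 293, 250 cells/well), then compound added by pintool. Incubation ran 48 or 72 hr at 37 degree Celsius. CellTiter-Glo was added and luminescence imaged after 10 min at room temperature.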
NPR1 antag = blocks ANP-stimulated signaling of human Npr1 receptor; P16066; HEK293 hNpr1 GloSensor cGMP, ANP-stimulated luminescence; Potency, µM (top dose mostly 46.3 µM), hits mostly inhibitors; hit rate 1.6% among 76,000; calls by dose curve; further: nearly all actives have a fitted effect of over 60% in size
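Compound pre-incubated 30 min at room temperature on GloSensor-loaded HEK293 cells stably carrying hNpr1 and the pGS-40F cGMP biosensor. Stimulation uses hNppA at 0.1 nM final; luminescence is taken at baseline and 20 min post-agonist.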
NIH3T3 tox = cytotoxic compounds in NIH 3T3 cells | Potency, µM (top dose mostly 96.7 µM), most hits filed as inhibitors | hit rate 4.3% among 94,000 | NIH 3T3 viability, CellTiter-Glo ATP luminescence, 48-72 h; further: nearly all actives have a fitted effect of over 55% in size
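ATP-dependent luminescence (CellTiter-Glo) served as the viability signal for NIH 3T3 cells treated with compound for 48 or 72 hr at 37 °C.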
Large screens that a line does not name were inactive; ! = a repeat was not active. Unless noted, the call rests on the fitted dose curve; in most records, active means well fitted curve in the direction sought with a large enough effect; inconclusive means small, poorly fitted or top-dose-only effect, or another doubt; inactive means no such curve, though single readings can be large; an effect the other way counts as inactive or inconclusive.

COc1cccc(N2C(=O)NC(=NC3CCCC3)C23CCN([S+](=O)([O-])c2cccc(OC)c2)C3)c1 (configuration not stated)	none (no result: Luciferase inh, NPR1 antag)
COC1CCC(C(=O)N2CCCn3nc(C)c(-c4ccccc4-c4ccccc4)c32)CC1 (configuration not stated)	HEK cytotox inconclusive, NIH3T3 tox inconclusive
OCC1(CN2CCCC2)CCN(Cc2c(Cl)cccc2Cl)CC1	HEK cytotox inconclusive, NIH3T3 tox inconclusive
Cc1ccccc1N(C)C1CN(Cc2ccc(C#N)cc2)C1	HEK cytotox inconclusive, NIH3T3 tox inconclusive
COc1ccc(OCc2cc(C(=O)NC(C)CCO)n[nH]2)c(Cl)c1 (configuration not stated)	Luciferase inh inconclusive
O=C1CN([S+](=O)([O-])c2ccc(F)cc2)CC(O)CN1Cc1cccc(F)c1 (configuration not stated)	NIH3T3 tox inconclusive (no result: GPT2 inh, Luciferase inh, NPR1 antag)
CCOc1cccc2c1OC[C@@H]1CN(CCC#N)C(=O)CCN(C(=O)c3cccs3)[C@H]21	NIH3T3 tox inconclusive (no result: GPT2 inh, Luciferase inh, NPR1 antag)
COc1ccc(-c2cc(N3CCCC(NC(=O)c4ccc5cc[nH]c5c4)C3)n[nH]2)cc1 (configuration not stated)	Luciferase inh 11µM, HEK cytotox inconclusive, NPR1 antag inconclusive, NIH3T3 tox inconclusive
O=C(C1CCCN1C(=O)c1ccccc1)N1CCC(N2CCOCC2=O)CC1 (configuration not stated)	none (no result: Luciferase inh, NPR1 antag)
Cn1ccc2ccc(-c3nc(C4CCOC4)no3)cc21 (configuration not stated)	Luciferase inh 35µM, NIH3T3 tox inconclusive
COc1cccc(-c2noc(COC(=O)C3=CN(C)S(=O)(=O)N=C3C)n2)c1	Luciferase inh inconclusive, HEK cytotox inconclusive, NPR1 antag 12.6µM, NIH3T3 tox inconclusive
COc1cccc(CNC(=O)c2cn3cc(-c4ccccc4)sc3n2)c1	HEK cytotox inconclusive, NIH3T3 tox inconclusive (no result: Luciferase inh, NPR1 antag)
CCc1nc2c(c(-c3ccc(O)cc3)n1)CN(C(=O)C1CCCC1)CC2	HEK cytotox 39.8µM, NIH3T3 tox inconclusive (no result: Luciferase inh, NPR1 antag)
Cc1cc(-c2cc3c(nc2-c2ccccc2)nc(C(=O)NCCN(C)C)n3C)ccn1	NIH3T3 tox inconclusive
COc1ccc(-c2cc(N3CCCC(NC(=O)c4ccc(Br)o4)C3)n[nH]2)cc1 (configuration not stated)	GPT2 inh inconclusive, Luciferase inh 32µM, HEK cytotox inconclusive, NIH3T3 tox inconclusive
CCN1CC(C)(C)CN([S+](=O)([O-])c2ccc(C)cc2)CC1=O	NIH3T3 tox inconclusive (no result: GPT2 inh, Luciferase inh, NPR1 antag)
COc1cccc(-c2ccc(CN3CCCC3C(=O)N3CCN(c4ncccn4)CC3)cc2)c1 (configuration not stated)	HEK cytotox inconclusive, NIH3T3 tox 20µM (no result: Luciferase inh, NPR1 antag)
COc1ccc(-n2c(=O)c(C(=O)NCc3ccccc3F)nc3cccnc32)cc1	none (no result: Luciferase inh, NPR1 antag)
Cc1nn(-c2ccc(F)cc2)c(C)c1[C@@H]1C=C[C@@H](NCc2ccc(C(C)C)cc2)C1	HEK cytotox 11µM, NPR1 antag inconclusive, NIH3T3 tox 10µM
CN1CCOc2c(C(=O)NCc3cccnc3)cc(-c3ccccc3F)cc21	HEK cytotox 100µM, NIH3T3 tox inconclusive
CCc1noc(-c2cccn3c(CNC(=O)c4cc(Cl)ccc4F)nnc23)n1	none
CC(Nc1ccc(-c2nc(CCCc3ccccc3)no2)cn1)c1cnn(C)c1 (configuration not stated)	Luciferase inh 16µM, HEK cytotox inconclusive, NIH3T3 tox inconclusive
C=CCOC(=O)C1=C(C)N=C2SC=C(CC(=O)N3CCOCC3)N2C1c1ccc(C)cc1C (configuration not stated)	Luciferase inh inconclusive, HEK cytotox inconclusive, NPR1 antag inconclusive
CCc1cccc(NC(=O)C2CCN(C(=O)c3nnn4c3COC(c3ccc(OC)cc3)C4)CC2)c1 (configuration not stated)	HEK cytotox 17.8µM, NIH3T3 tox inconclusive
COCCCNC(=O)c1ccc(Cn2ccn3nc4c(c3c2=O)CCCC4)cc1	HEK cytotox inconclusive, NIH3T3 tox inconclusive
CCN(CC)C(=O)CCc1c(C)nn(-c2ccc(F)cc2)c1Oc1ccccc1F	HEK cytotox inconclusive, NIH3T3 tox inconclusive
CCOc1cccn2c(=O)c(-c3cc(C)n(-c4ccc(Cl)cc4)n3)c(C)nc12	HEK cytotox inconclusive
CN(C)C(=O)N1CCC(c2nc(CCOc3ccc(F)cc3)no2)C1 (configuration not stated)	HEK cytotox inconclusive, NIH3T3 tox inconclusive (no result: Luciferase inh, NPR1 antag)
C[C@@H](O)CNc1nccc(C2(c3ccccc3Cl)CCNCC2)n1	none
CCOc1cc(C(=O)NC2CCN(c3cc(-c4ccc(OC)cc4)[nH]n3)C2)cc(OCC)c1OCC (configuration not stated)	HEK cytotox 40µM, NIH3T3 tox 22µM
COc1ccc(OC)c(NC(=O)C2CCc3nc(N4CCN(C(C)=O)CC4)sc3C2)c1 (configuration not stated)	HEK cytotox inconclusive
COc1cccc(C(O)c2nc(C(=O)NCc3ccco3)c(C)o2)c1 (configuration not stated)	NIH3T3 tox inconclusive
COc1cccc(-c2c(C(=O)NCc3cccnc3)nc3sccn23)c1	none (no result: Luciferase inh, NPR1 antag)
COc1ccc(Cn2c(C3CCN(C(=O)c4ccc(F)c(Cl)c4)CC3)n[nH]c2=O)cc1	none
COc1ccc(-c2cc(N3CCCC(NC(=O)c4ccccc4Cl)C3)n[nH]2)cc1 (configuration not stated)	GPT2 inh inconclusive, Luciferase inh 45µM, HEK cytotox inconclusive, NIH3T3 tox inconclusive
COc1ccccc1Nc1ccnc(N2CCN(C(=O)c3cccc(Cl)c3)CC2)n1	HEK cytotox inconclusive, NIH3T3 tox inconclusive (no result: Luciferase inh, NPR1 antag)
Cn1nccc1CN1CCC2(C1)C(=O)N(CCc1ccccc1)c1ccccc12 (configuration not stated)	HEK cytotox 35µM!, NIH3T3 tox inconclusive
COc1ccccc1-n1c(=O)c(C(=O)N2CCN(C(=O)c3ccc(F)cc3)CC2)nc2cccnc21	none (no result: Luciferase inh, NPR1 antag)
CC1=C[C@@H](CN2CCN(C)CC2)[C@H](C(C)C)C[C@H]1Cc1nnc(C)o1	HEK cytotox inconclusive
CN(C(=O)c1ccc2nc(-c3ccc(F)cc3)cn2c1)C1CCOCC1	Luciferase inh 31.6µM, HEK cytotox inconclusive
Cc1cc(NC(=O)c2ccc3c(c2)N(C)C2CCCCN2C3=O)ccc1F (configuration not stated)	Luciferase inh 22µM, HEK cytotox inconclusive, NIH3T3 tox inconclusive
COc1cccc(CCC(=O)N2CCC(c3n[nH]c(=O)n3-c3ccccc3)CC2)c1	none
C[S+](=O)([O-])CCn1ncc2cc(OCc3cccc(-c4cccc(CO)c4)c3)ccc21	GPT2 inh inconclusive, Luciferase inh inconclusive, HEK cytotox 50.1µM, NPR1 antag inconclusive, NIH3T3 tox inconclusive
O=C(Nc1ccccc1)N1CCC(Oc2ccccc2-c2nc(-c3ccccc3)no2)C1 (configuration not stated)	Luciferase inh inconclusive, HEK cytotox 25µM, NIH3T3 tox 32µM
CCOC(=O)C[C@@H]1C[C@@H](C(C)C)[C@H](CNS(=O)(=O)c2ccccc2)C=C1C	HEK cytotox 63µM, NPR1 antag inconclusive, NIH3T3 tox inconclusive
O=C(c1ccc2c(c1)OCO2)N1CCCC2(CNc3ncccc3[S+](=O)([O-])N2)C1 (configuration not stated)	none (no result: GPT2 inh, Luciferase inh, NPR1 antag)

Screens from PubChem BioAssay.
